Screens (PubChem)
An excerpt weighted towards active compounds, which were near 20% of everything screened.
Cycloheximide cs: Cycloheximide Counterscreen for Small Molecule Inhibitors of Shiga Toxin | cell reporter, cycloheximide protein synthesis inhibition counterscreen | max response, % | actives 12% (n = 300,000) | AID 2314, 2010; in the data active = max response mostly above about 13%, no sharp cut-off; inactive = mostly below about 14%; note: read at 38.3 µM for the half of the compounds with a filed dose; 0% is about no effect
Pf growth 48h: Primary qHTS for delayed death inhibitors of the malarial parasite plastid, 48 hour incubation; P. falciparum luciferase growth in erythrocytes, 48 h; Potency, µM (series often up to 28.7 µM), without a hit: top-dose activity change, negative = inhibition, usual class: inhibitors; AID 504832, 2011; actives 5.9% (n = 310,000); note: potency is the fitted concentration of half-maximal effect; % is set by controls: 0 for no effect and ±100 for the full control effect
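First compound was added to culture medium, then infected red cells at 0.1% parasitemia and 2% hematocrit (final). After incubation at 37 C under 5% CO2, luciferase detection reagent was dispensed and light output recorded.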
Shiga inhibitor: A qHTS for Small Molecule Inhibitors of Shiga Toxin; actives 9.2% (n = 290,000); AID 2315, 2010; inhibition, % at 38.7 µM; Vero cells, Shiga toxin protein synthesis inhibition reporter; in the data active = inhibition mostly above about 28%, no sharp cut-off; inactive = mostly below about 43%; note: 0% is about no effect
HCMV inh: qHTS Assay for inhibitors of the human cytomegalovirus (HCMV). actives 4.5% (n = 410,000). HFF cells, HCMV-luciferase reporter, 72 h; hits give low values. AID 1259415, 2018. activity change, negative = inhibition, % at 57.5 µM; in the data active = activity change below about -60%; inconclusive = no clear call, values can overlap the other calls; inactive = above about -39%; note: % is set by controls: 0 for no effect and ±100 for the full control effect
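Two-dose cell screen: HFF monolayers treated with compounds and infected with luciferase-expressing HCMV at 1 PFU/cell, 72 h at 37C, then lysed for luciferase measurement.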
Pf growth 96h: Primary qHTS for delayed death inhibitors of the malarial parasite plastid, 96 hour incubation | P. falciparum luciferase reporter growth, 96 h | actives 6.9% (n = 320,000) | Potency, µM (titrated, usually from 28.7 µM), for the others: top-dose activity change, negative = inhibition, hits mostly inhibitors; note: potency is the fitted concentration of half-maximal effect; % is set by controls: 0 for no effect and ±100 for the full control effect
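Readout is luminescence from an integrated firefly luciferase in P. falciparum. Red cells, 2% hematocrit and 0.05% parasitemia final, were cultured with compound through two parasite generations (96 hours) at 37 C, 5% CO2.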
An asterisk follows results filed as active; [ ] = dose if it differs, or a comment. Unless noted, calls come from the whole dose curve; as a rule, active = well fitted inhibition curve with a large enough effect; inconclusive = small, poorly fitted or top-dose-only effect, or another doubt; inactive = no such curve, though single readings can be large or run the other way.

What do the screens show for `COc1ccccc1C(=O)NCCn1cc(SCC(=O)NCC2CCCO2)c2ccccc21` (stereo unspecified)?
Cycloheximide cs: 1.8; Pf growth 48h: inconclusive; Shiga inhibitor: 15.2; HCMV inh: 1.3; Pf growth 96h: 10.4µM*

How did Cc1ccc(/C=N/NC(=O)c2nnn(-c3nonc3N)c2C)o1 do in these assays?
Cycloheximide cs: 2.9; Pf growth 48h: 6.1%; Shiga inhibitor: -5.5; HCMV inh: 4.4; Pf growth 96h: inconclusive

Results for Fc1ccccc1-c1nc(-c2ccc(Cl)cc2)no1 ?
HCMV inh: 177.0

Results for O=CNNC(=O)c1cccc([N+](=O)[O-])c1 ?
Cycloheximide cs: -1.2; Pf growth 48h: 31.7%; Shiga inhibitor: -12.3; HCMV inh: 57.9; Pf growth 96h: 59.1%

How did COC(=O)c1cccc(CSC(=S)N2CCCC2)c1 do in these assays?
Cycloheximide cs: 30.1*; Pf growth 48h: -2.1%; Shiga inhibitor: 36.2; HCMV inh: 6.8; Pf growth 96h: 22.2%

What do the screens show for `Cc1cccc(N2CCN(C(=O)CC(NC(=O)c3ccccc3)c3ccccc3)CC2C)c1` (stereo unspecified)?
Cycloheximide cs: -3.0; Pf growth 48h: inconclusive; Shiga inhibitor: -13.5; HCMV inh: -66.3*; Pf growth 96h: inconclusive

What do the screens show for `Cc1ccc(-c2csc(NC(=O)C3CCN(S(=O)(=O)c4cccs4)CC3)n2)cc1`?
Cycloheximide cs: -2.8; Pf growth 48h: inconclusive; Shiga inhibitor: -3.5; HCMV inh: -78.8*; Pf growth 96h: 11.7µM*

What do the screens show for `CCOc1ccc(NC(=O)C(C)Oc2ccccc2C(=O)Nc2ccc(C)c(Cl)c2)cc1` (stereo unspecified)?
Cycloheximide cs: 21.7*; Pf growth 48h: inconclusive; Shiga inhibitor: 111.5*; HCMV inh: 88.0; Pf growth 96h: inconclusive

What do the screens show for `CCOC(=O)N1CCC(c2nc3ccccc3[nH]2)CC1`?
Cycloheximide cs: -3.1; Shiga inhibitor: -9.5; HCMV inh: 16.5; Pf growth 96h: 9.28µM*

What do the screens show for `COC(=O)c1ccc2c(c1)c(I)c(-c1ccc(OC)cc1)n2C`?
Cycloheximide cs: 37.1*; Shiga inhibitor: active

How did COc1ccc(-c2oc3ccc(N4CCOCC4)cc3c2C#CCO)cc1 do in these assays?
HCMV inh: -67.0*

How did Cc1ccc(NC(=O)C2CCN(S(=O)(=O)c3cccs3)CC2)cc1 do in these assays?
Cycloheximide cs: 7.2; Pf growth 48h: inconclusive; Shiga inhibitor: 19.2; HCMV inh: -28.1; Pf growth 96h: inconclusive

Results for COC(=O)CCC(=O)Oc1ccc(OC(=O)CCC(=O)OC)cc1 ?
Cycloheximide cs: -5.3; Pf growth 48h: inconclusive; Shiga inhibitor: -8.4; Pf growth 96h: -9.4%

Results for COc1cc(C(O)c2nc(C(=O)NCCN3CCOCC3)cs2)cc(OC)c1OC (stereo unspecified) ?
HCMV inh: -18.0

Results for COc1ccc(N(C(=O)c2snc(C(N)=O)c2N)C(C(=O)NCc2ccccc2)c2ccc(O)cc2)cc1OC (stereo unspecified) ?
Cycloheximide cs: -2.7; Pf growth 48h: inconclusive; Shiga inhibitor: 0.3; HCMV inh: -24.2; Pf growth 96h: 10.4%

What do the screens show for `CCOc1ccc(-c2cc3nc(C4CCN(C(=O)OC(C)(C)C)CC4)c(C(=O)Nc4ccc(C)c(F)c4)cn3n2)cc1`?
HCMV inh: -93.1*

What do the screens show for `CC(=O)Nc1ccc(S(=O)(=O)N2c3ccccc3NC(=O)CC2C)c(Cl)c1` (stereo unspecified)?
Cycloheximide cs: -0.3; Pf growth 48h: 2.08µM*; Shiga inhibitor: 2.1; HCMV inh: 29.1; Pf growth 96h: 0.0%

What do the screens show for `C/C(=N/NC(=O)c1ccc(C)s1)c1ccncc1`?
Cycloheximide cs: 29.6*; Pf growth 48h: 35.8%; Shiga inhibitor: 60.4*; HCMV inh: 41.2; Pf growth 96h: inconclusive

Results for O=c1ccc2[n+]([O-])c3ccc(O)cc3oc-2c1 ?
Cycloheximide cs: 3.5; Pf growth 48h: 1.85µM*; Shiga inhibitor: 31.3; HCMV inh: -61.0*; Pf growth 96h: 4.65µM*

Results for CCn1c(C(=O)NCc2cccc(Br)c2)cc2oc3ccccc3c21 ?
HCMV inh: -81.7*

How did CC(=O)Nc1c(C)nn(-c2ccccc2)c1N1CCC(C(=O)NCc2ccccc2Cl)CC1 do in these assays?
HCMV inh: -9.9

Results for O=C1c2ccccc2C(=O)N1CCC1(O)C(c2ccccc2)=Nc2ccccc21 (stereo unspecified) ?
HCMV inh: -10.0

Results for CNCc1ccccc1OCC(=O)Nc1ccccc1 ?
Cycloheximide cs: 35.4*; Shiga inhibitor: 74.0*; HCMV inh: 115.3; Pf growth 96h: 84.9%

Results for Cc1ccc(-n2nnnc2-c2cnc3ccc(Cl)cc3c2-c2ccccc2)cc1 ?
Cycloheximide cs: -2.4; Pf growth 48h: inconclusive; Shiga inhibitor: -3.7; HCMV inh: inconclusive; Pf growth 96h: inconclusive

How did CCC1CCCCN1CCCNC(=O)c1nn(C)c2c1CS(=O)(=O)c1ccccc1-2 (stereo unspecified) do in these assays?
Cycloheximide cs: -1.6; Pf growth 48h: 5.1%; Shiga inhibitor: -8.5; HCMV inh: inconclusive; Pf growth 96h: 13.0%

Results for O=C(COc1ccc(Cl)cc1)OCc1cc(=O)n2nc(C3CC3)sc2n1 ?
HCMV inh: -1.4

What do the screens show for `Cc1ccc(NC(=O)c2cccs2)cc1[N+](=O)[O-]`?
Cycloheximide cs: 35.6*; Pf growth 48h: 27.3%; Shiga inhibitor: 38.0*; HCMV inh: 13.9; Pf growth 96h: inconclusive

How did O=C(Nc1nnc(-c2ccccc2F)s1)c1cccnc1 do in these assays?
Cycloheximide cs: 23.2*; Pf growth 48h: 14.2%; Shiga inhibitor: 45.4*; HCMV inh: -15.6; Pf growth 96h: -158.7%[5.75 µM]

Results for Cc1csc2ncc(C(=O)Nc3cccc(C(F)(F)F)c3)c(=O)n12 ?
Cycloheximide cs: 8.0; Pf growth 48h: 43.1%; Shiga inhibitor: -1.4; HCMV inh: inconclusive; Pf growth 96h: 34.0%

Results for Cc1cc(Cl)ccc1OCC(=O)N1CCCCC1 ?
Cycloheximide cs: 46.5*; Pf growth 48h: 70.7%; Shiga inhibitor: 63.8*; HCMV inh: 6.7; Pf growth 96h: 0.9%
